This excerpt belongs to a sample that is enriched for hits.
ERK EGF inh: inhibitors of EGF-stimulated ERK signaling pathway | 130,000 compounds, 0.41% hits | AID 1454 | HEK293-V1b, EGF-stimulated phospho-ERK AlphaScreen | Potency, µM (titrated, usually from 11.5 µM), for the others: top-dose activity change, negative = inhibition, usual class: inhibitors; active = well fitted inhibition curve with a large enough effect;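 also: plate controls were stimulated vehicle wells for no effect and unstimulated vehicle basal for full effect; nearly all actives have a fitted effect of over 55% in size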
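Phospho-ERK1/2 measured by AlphaScreen (SureFire) after 5 min 25 nM EGF stimulation of V1b-expressing HEK293 cells preincubated 30 min at 37C with titrated compounds; data scaled to DMSO and EGF controls, Hill-fitted AC50.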
* = called active by the depositor; ! = not confirmed by another sample; [ ] = another dose, or the depositor's remark. Potency is read from the fitted curve at half-maximal effect.

SMILES	ERK EGF inh
CC(C)OP(=O)(O)NC(=O)c1ccccc1	2.7%
CC(C)=CCCC1(C)C=Cc2c(O)c3c(c(CC=C(C)C)c2O1)OC12C(=CC4CC1C(C)(C)OC2(C/C=C(/C)C(=O)O)C4=O)C3=O (configuration not stated)	15.8µM*
CN1C[C@@H](C(=O)N[C@@]2(C)O[C@]3(O)C4CCCN4C(=O)[C@@H](Cc4ccccc4)N3C2=O)C=C2c3cccc4[nH]cc(c34)C[C@@H]21 (some centres not stated)	-2.8%
CC(=O)C1=C(O)[C@@H]2[C@@H]3c4c[nH]c5cccc(c45)C[C@@H]3C(C)(C)N2C1=O	-1.7%
COc1cc2c(cc1OC)[C@@H]1C(=O)c3ccc4oc(C(C)C)cc4c3OC1CO2 (some centres not stated)	14.5%
CN(N=O)c1ccc(O)c(O)c1	15.9%
O=C1NO[C@H]2[C@@H]1CN[C@@H]2C(=O)O	-2.8%
CC(=O)[C@H]1CC[C@H]2[C@@H]3CCC4=CC(=O)CC[C@]4(C)[C@H]3CC[C@]12C	14.1µM*!
O=c1cccc2n1CC1CC2CN(CCO)C1 (configuration not stated)	1.5%
C=C(CO)CC1CC(O)[C@]2(C)OC3CC4OC5C[C@]6(C)O[C@]7(C)CCC8OC9C[C@]%10(C)OC%11C(C)=CC(=O)OC%11CC%10OC9C[C@@H](C)C8OC7CC6O[C@]5(C)C/C=C\C4OC3CC2O1 (some centres not stated)	-17.2%[57.5 µM]
Cc1ccc(/C=C2\C(=O)NC(=S)N(c3ccccc3F)C2=O)s1	20µM*
CC(C)CCCC1(C)C=Cc2c(O)c3c(c(CCC(C)C)c2O1)OC12C(CC4CC1C(C)(C)OC2(CCC(C)C(=O)O)C4O)C3=O (configuration not stated)	5.4%
CC(C)=CCCC1(C)C=Cc2c(O)c3c(c(CC=C(C)C)c2O1)OC12C(=CC4CC1C(C)(C)OC2(C/C=C(/C)C(=O)O)C4O)C3=O (configuration not stated)	37.4%
CC(=O)[C@@H]1CC[C@@H]2[C@@H]3CCC4=CC(=O)CC[C@@]4(C)[C@H]3CC[C@]21C	-6.6%[25.7 µM]
COC1=CC2C3Cc4ccc(OC)c(O)c4[C@]2(CCN3C)CC1=O (some centres not stated)	9.5%
Cc1ccc(/C=C2\C(=O)NC(=S)N(c3ccc(F)cc3)C2=O)s1	4.6%
CC(=O)[O][Hg][c]1ccccc1	14.1µM*
Cl.Cl.Cl.Cl.Cl.Cl.N.N.N.N.NNNNN.NNNNN.O.O.[Ru].[Ru].[Ru]	-10.3%
O=C1/C(=C\c2ccccc2)C[C@@]2(O)[C@H]3Cc4ccc(O)c5c4[C@@]2(CCN3CC2CC2)[C@@H]1O5	0.2%
C[C@@H]1OC(OC2C(OC3CC[C@@]4(C)C5CC=C6C7CC(C)(C)CC[C@@]7(C(=O)O)CCC6(C)C5(C)CCC4[C@]3(C)CO)OCC(O)C2O)C(O)C(O)C1O (some centres not stated)	28.2µM*
CN(C)c1ccc(/C=C/c2cc[n+](C)c3ccccc23)cc1	13.5%
C=C(C=O)CC1CC(O)[C@]2(C)OC3CC4OC5C[C@]6(C)O[C@]7(C)CCC8OC9C[C@]%10(C)OC%11C(C)=CC(=O)OC%11CC%10OC9C[C@@H](C)C8OC7CC6O[C@]5(C)CC5OC5C4OC3CC2O1 (some centres not stated)	35.5µM*
CC(=O)c1c(O)n(-c2cccc(Cl)c2)c(=O)[nH]c1=O (tested in a mixture with another compound)	-9.7%[57.5 µM]
CCOC(=O)C1CCN(/C=C2/C(=O)NC(=S)N(c3ccccc3F)C2=O)CC1	2.2%
O=C1NO[C@@H]2CN[C@@H](C(=O)O)[C@H]12	-0.1%
SMILES	ERK EGF inh
C=C(COC(C)=O)CC1CC(O)[C@]2(C)OC3CC4OC5C[C@]6(C)O[C@]7(C)CCC8OC9C[C@]%10(C)OC%11C(C)=CC(=O)OC%11CC%10OC9C[C@@H](C)C8OC7CC6O[C@]5(C)C/C=C\C4OC3CC2O1 (some centres not stated)	-11.1%[57.5 µM]
CC(C)n1c(O)c(C2c3cc(Cl)ccc3Oc3[nH]c(=O)n(C(C)C)c(=O)c32)c(=O)[nH]c1=O (configuration not stated)	3.16µM*
C[C@@]12CC[C@H]3[C@@H](CCC4=CC(=O)CC[C@]43C)[C@H]1CC[C@H]2C(=O)CO	11.3%[25.7 µM]
CNc1ccc2oc(C[C@H]3O[C@]4(CC[C@H]3C)O[C@H]([C@H](C)C(=O)c3ccc[nH]3)[C@H](C)C[C@H]4C)nc2c1C(=O)O	-15.4%
CC[n+]1c(/C=C/C=C/c2ccc(N(C)C)cc2)sc2ccccc21	15.8µM*
COc1cc2c(cc1O)[C@H]1Cc3ccc(OC)c(O)c3CN1CC2	10.1%[25.7 µM]
CC/C=C\C/C=C\C/C=C\C/C=C\C/C=C\CCCC(=O)NCCO	0.0%
CN[C@@H]1C[C@H](c2ccc(Cl)c(Cl)c2)c2ccccc21	10.0%
NCC(=O)c1ccccc1	20.9%
C(=C/c1ccccc1)/CN1CCN(CCOC(c2ccccc2)c2ccccc2)CC1	-11.7%
O=C1C=C2C=C[C@@H]3C[C@@]2(O1)[C@H]1CCCCN31	-2.3%
